Results filed as inconclusive are left out. The source made the active and inactive calls. The calls were made as follows, unless noted: active = hit-call score of the fitted dose curve at least 0.9, where 1 is the maximum; inconclusive = response in the unintended direction; inactive = score below 0.9.
How the values were obtained:
[1] = molecular target: Oxysterols receptor LXR-beta (Homo sapiens) (UniProt P55055); assay: ATG_LXRb_TRANS: Attagene TRANS-FACTORIAL HepG2 Assay for human Liver X Receptor beta (LXRb) (AID 2282981); conditions: HepG2 Attagene TRANS GAL4-LXRb reporter, mRNA
In short: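 Gain-of-signal mRNA reporter endpoint, DMSO as negative control. Transiently transfected HepG2 cells carrying the NR-Gal4 chimera and GAL4-UAS reporter units were treated 24 h; transcripts quantified by RT-PCR and capillary electrophoresis fluorescence.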

[2] = molecular target: Hepatocyte nuclear factor 4-alpha (Homo sapiens) (UniProt P41235); assay: ATG_HNF4a_TRANS: Attagene TRANS-FACTORIAL HepG2 Assay for human Hepatocyte Nuclear Factor 4 alpha (HNF4a) (AID 2282982); conditions: HepG2 HNF4a transactivation reporter, mRNA readout
In short: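 Gain-of-signal mRNA induction, relative to DMSO vehicle, was read after 24 h compound treatment of HepG2 cells bearing transfected GAL4-UAS reporters. Detection used RT-PCR, 6-FAM primer extension and capillary electrophoresis.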

[3] = ATG_M_06_TRANS: Attagene TRANS-FACTORIAL HepG2 Assay for M06 Transcription Factor (Internal Marker) (AID 2282983); conditions: HepG2 Attagene TRANS M06 internal marker reporter
In short: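 Measured by capillary electrophoresis of fluorescently labelled RT-PCR products, this endpoint reflects reporter mRNA in HepG2 cells harbouring exogenous NR-GAL4 reporter constructs after 24 h exposure, with DMSO as baseline.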

[4] = ATG_M_32_TRANS: Attagene TRANS-FACTORIAL HepG2 Assay for M32 Transcription Factor (Internal Marker) (AID 2282984); conditions: HepG2 Attagene TRANS M32 internal marker reporter;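 also: transcript level of a background control reporter unit measured by RT-PCR and capillary electrophoresis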
In short: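 Capillary electrophoresis of 6-FAM-labelled reporter fragments gives the signal; data fitted for gain over DMSO negative control. Source: HepG2 cells bearing transient multiple reporter transcription units, 24 h exposure.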

[5] = molecular target: Transcriptional activator Myb (Homo sapiens) (UniProt P10242); assay: ATG_Myb_CIS: Attagene CIS-FACTORIAL HepG2 Assay for human Myeloblastosis (Myb) Proto-Oncogene Transcription Factor (AID 2282986; active = hit-call score of the fitted dose curve at least 0.9, where 1 is the maximum; inactive = score below 0.9); conditions: HepG2 Attagene CIS-FACTORIAL Myb reporter transcription; actives raise or lower the signal
In short: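 Steps: transfect HepG2 with cis-regulated reporter units; dose with chemical for 24 h; isolate RNA, reverse-transcribe, PCR-amplify and FAM-label reporter sequences; digest with HpaI; resolve by capillary electrophoresis. Activity fitted in both directions relative to DMSO.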

[6] = molecular target: Nuclear respiratory factor 1 (Homo sapiens) (UniProt Q16656); assay: ATG_NRF1_CIS: Attagene CIS-FACTORIAL HepG2 Assay for human Nuclear Respiratory Factor 1 (NRF1) Orphan Gene (AID 2282987; active = hit-call score of the fitted dose curve at least 0.9, where 1 is the maximum; inactive = score below 0.9); conditions: HepG2 NRF1 cis-element reporter, Attagene multiplex; actives raise or lower the signal
In short: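 Fluorescence intensity of labelled reporter cDNA fragments, resolved by capillary electrophoresis, served as readout for NRF1 cis-element activity. Transiently transfected HepG2 cells were dosed for 24 hours; activity in either direction was fitted against DMSO negative control.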

[7] = ATG_NFI_CIS: Attagene CIS-FACTORIAL HepG2 Assay for human Nuclear Factor I (NFI) (AID 2282989; active = hit-call score of the fitted dose curve at least 0.9, where 1 is the maximum; inactive = score below 0.9); conditions: HepG2 cis-regulatory reporter, NFI response element transcription; actives raise or lower the signal
In short: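 HepG2, transient MRTU, 24 h exposure; RNA→cDNA→PCR→FAM label→HpaI→CE fluorescence. Bidirectional fit, DMSO = baseline.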

[8] = molecular target: Nuclear receptor subfamily 4 group A member 2 (Homo sapiens) (UniProt P43354); assay: ATG_NURR1_TRANS: Attagene TRANS-FACTORIAL HepG2 Assay for human Nuclear Receptor Related Protein 1 (NURR1) (AID 2282985); conditions: HepG2 Attagene TRANS reporter, mRNA readout
In short: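 HepG2 / transient MRTU transfection / 24 h compound exposure / RT-PCR + CE fluorescence of reporter mRNA / gain-of-signal vs DMSO.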

Chain of Nuclear respiratory factor 1 (Homo sapiens) (Q16656 whole entry, looked up, the tested form may be a part): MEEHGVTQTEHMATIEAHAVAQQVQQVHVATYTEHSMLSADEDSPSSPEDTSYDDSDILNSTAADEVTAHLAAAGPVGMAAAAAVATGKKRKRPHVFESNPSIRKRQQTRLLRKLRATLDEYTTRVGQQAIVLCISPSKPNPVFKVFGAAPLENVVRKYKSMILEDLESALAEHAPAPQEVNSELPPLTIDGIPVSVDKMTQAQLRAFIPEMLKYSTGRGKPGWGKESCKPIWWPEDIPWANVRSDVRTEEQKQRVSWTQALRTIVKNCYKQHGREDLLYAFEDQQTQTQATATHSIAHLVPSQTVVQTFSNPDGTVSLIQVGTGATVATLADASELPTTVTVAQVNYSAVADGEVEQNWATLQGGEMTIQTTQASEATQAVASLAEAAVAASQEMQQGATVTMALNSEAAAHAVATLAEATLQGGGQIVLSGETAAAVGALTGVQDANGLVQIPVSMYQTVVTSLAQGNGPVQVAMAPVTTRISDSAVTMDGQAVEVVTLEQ
Chain of Oxysterols receptor LXR-beta (Homo sapiens) (P55055 whole entry, looked up, the tested form may be a part): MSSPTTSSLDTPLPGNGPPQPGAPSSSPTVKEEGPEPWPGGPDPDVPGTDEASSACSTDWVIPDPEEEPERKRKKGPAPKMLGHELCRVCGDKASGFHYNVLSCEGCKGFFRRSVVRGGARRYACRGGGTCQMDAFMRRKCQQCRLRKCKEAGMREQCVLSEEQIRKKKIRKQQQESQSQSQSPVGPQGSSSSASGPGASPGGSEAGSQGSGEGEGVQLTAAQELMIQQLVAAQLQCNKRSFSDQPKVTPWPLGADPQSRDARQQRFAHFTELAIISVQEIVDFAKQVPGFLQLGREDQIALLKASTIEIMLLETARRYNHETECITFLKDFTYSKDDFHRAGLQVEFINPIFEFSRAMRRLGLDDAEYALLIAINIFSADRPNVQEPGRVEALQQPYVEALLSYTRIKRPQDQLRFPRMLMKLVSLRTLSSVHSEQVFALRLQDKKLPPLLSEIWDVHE
Chain of Nuclear receptor subfamily 4 group A member 2 (Homo sapiens) (P43354 whole entry, looked up): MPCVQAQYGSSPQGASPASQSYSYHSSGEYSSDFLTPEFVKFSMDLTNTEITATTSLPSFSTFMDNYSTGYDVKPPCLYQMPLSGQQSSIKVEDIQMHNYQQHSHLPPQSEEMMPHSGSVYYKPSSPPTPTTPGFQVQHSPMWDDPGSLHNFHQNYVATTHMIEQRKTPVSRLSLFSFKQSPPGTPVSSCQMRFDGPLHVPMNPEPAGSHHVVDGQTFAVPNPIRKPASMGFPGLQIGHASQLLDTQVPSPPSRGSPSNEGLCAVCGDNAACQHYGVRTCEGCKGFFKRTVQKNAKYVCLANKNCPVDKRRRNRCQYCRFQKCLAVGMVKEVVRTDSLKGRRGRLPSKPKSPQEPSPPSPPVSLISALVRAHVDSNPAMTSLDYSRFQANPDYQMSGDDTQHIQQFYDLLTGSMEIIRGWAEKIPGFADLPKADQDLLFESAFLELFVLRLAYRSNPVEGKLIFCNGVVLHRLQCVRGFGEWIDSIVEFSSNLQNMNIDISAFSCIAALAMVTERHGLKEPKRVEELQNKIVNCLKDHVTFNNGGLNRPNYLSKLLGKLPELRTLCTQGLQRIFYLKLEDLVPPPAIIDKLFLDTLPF
Chain of Transcriptional activator Myb (Homo sapiens) (P10242 whole entry, looked up): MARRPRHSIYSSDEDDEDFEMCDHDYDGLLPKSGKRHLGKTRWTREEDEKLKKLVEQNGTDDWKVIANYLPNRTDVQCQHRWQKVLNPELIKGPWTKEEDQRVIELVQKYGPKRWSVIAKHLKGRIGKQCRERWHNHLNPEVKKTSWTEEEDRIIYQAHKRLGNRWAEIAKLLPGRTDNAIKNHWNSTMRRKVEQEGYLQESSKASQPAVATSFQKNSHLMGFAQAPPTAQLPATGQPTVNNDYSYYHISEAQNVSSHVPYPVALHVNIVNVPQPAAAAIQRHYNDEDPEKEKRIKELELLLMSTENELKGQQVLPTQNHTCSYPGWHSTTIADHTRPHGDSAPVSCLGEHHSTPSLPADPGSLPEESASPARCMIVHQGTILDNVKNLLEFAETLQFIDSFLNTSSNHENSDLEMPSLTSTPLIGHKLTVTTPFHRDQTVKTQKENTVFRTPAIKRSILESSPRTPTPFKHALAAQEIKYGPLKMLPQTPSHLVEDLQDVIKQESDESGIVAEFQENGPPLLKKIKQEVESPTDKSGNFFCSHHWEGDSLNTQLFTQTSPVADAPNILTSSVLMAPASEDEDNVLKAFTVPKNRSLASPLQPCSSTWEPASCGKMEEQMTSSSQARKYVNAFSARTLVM
Chain of Hepatocyte nuclear factor 4-alpha (Homo sapiens) (P41235 whole entry, looked up, the tested form may be a part): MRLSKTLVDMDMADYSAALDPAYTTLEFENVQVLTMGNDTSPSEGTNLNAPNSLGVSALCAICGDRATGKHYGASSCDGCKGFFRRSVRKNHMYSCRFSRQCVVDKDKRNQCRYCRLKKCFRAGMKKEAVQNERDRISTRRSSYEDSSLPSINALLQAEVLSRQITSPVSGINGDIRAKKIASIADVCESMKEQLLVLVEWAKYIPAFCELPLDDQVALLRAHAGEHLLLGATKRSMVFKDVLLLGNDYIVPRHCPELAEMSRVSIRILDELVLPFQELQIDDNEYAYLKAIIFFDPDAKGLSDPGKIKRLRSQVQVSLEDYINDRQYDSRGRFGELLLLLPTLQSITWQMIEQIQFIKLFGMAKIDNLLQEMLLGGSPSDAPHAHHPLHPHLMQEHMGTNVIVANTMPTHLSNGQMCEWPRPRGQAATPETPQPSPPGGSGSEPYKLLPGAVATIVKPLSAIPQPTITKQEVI

SMILES	outcome [1]	outcome [2]	outcome [3]	outcome [4]	outcome [5]	outcome [6]	outcome [7]	outcome [8]	AC50 [8]	AC50 [6]
CCOc1cc(C=O)ccc1O	inactive	inactive	inactive	inactive	inactive	inactive	inactive	–	–	–
N#CCC#N	inactive	inactive	inactive	–	–	inactive	inactive	inactive	–	–
CC(C)O.CC(C)O.OCCN(CCO)CCO.OCCN(CCO)CCO.[Ti]	inactive	–	inactive	inactive	inactive	inactive	inactive	–	–	–
CCC(C)(C#N)N=NC(C)(C#N)CC (configuration not stated)	–	inactive	inactive	inactive	inactive	inactive	inactive	inactive	–	–
Cl[C@H]1OCCO[C@@H]1Cl	inactive	inactive	inactive	inactive	inactive	inactive	inactive	–	–	–
Fc1cccc(Cl)c1CCl	inactive	–	inactive	inactive	inactive	inactive	inactive	–	–	–
O=C=Nc1ccc(Cl)cc1	inactive	–	–	inactive	–	–	inactive	inactive	–	–
Nc1nc(N)nc(Cl)n1	inactive	inactive	–	inactive	inactive	inactive	inactive	–	–	–
CC1CC(=O)O1 (configuration not stated)	inactive	inactive	inactive	inactive	–	inactive	inactive	inactive	–	–
CCOP(=O)(OCC)OC(=CCl)c1ccc(Cl)cc1Cl	–	–	–	inactive	inactive	inactive	inactive	–	100 µM (active)	–
O=[N+]([O-])c1cccc2ccccc12	–	inactive	inactive	inactive	inactive	inactive	inactive	–	–	–
CC(=Cc1ccccc1)[N+](=O)[O-]	–	inactive	inactive	–	inactive	–	inactive	inactive	–	17.2 µM (active)
c1ccc2sc(SNC3CCCCC3)nc2c1	–	–	–	inactive	inactive	–	inactive	inactive	–	–
O=C(O)COc1cc(Cl)c(Cl)cc1Cl	–	–	inactive	inactive	inactive	inactive	inactive	–	–	–

Reference: PubChem BioAssay (EPA / NIEHS)
